# MCL1 BIM primary: disrupts human MCL1 binding to BIM-BH3 peptide; inhibition, % at 10.9 µM; actives 0.68% (n = 320,000); GST-MCL1 / FITC-Bim-BH3 fluorescence polarization;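 active = inhibition above the mean inhibition of all tested compounds plus 3 SD, set per campaign, cut at about 40% in these data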;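 also: 0% = DMSO wells and 100% = unlabeled Bim-BH3 peptide control; higher means more loss of mP so more displacement of Bim peptide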
# Mcl1 Noxa PPI: Mcl-1/Noxa interaction inhibition; Q07820; TR-FRET Mcl-1/Noxa peptide binding, 2 h; inhibition, % at 21.7 µM; actives 1.5% (n = 220,000); AID 1022;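 active = compounds that cut the protein-peptide binding signal by more than 50% relative to plate controls in a single-dose test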;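 also: His-tagged Mcl-1 with rhodamine Noxa BH3 peptide and terbium anti-His antibody; 0% = Mcl-1 plus Noxa peptide wells and 100% = peptide-only wells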
# Bcl-xL primary: inhibitors of human Bcl-xL; GST-Bcl-xL / FITC-Bim BH3 peptide fluorescence polarization; inhibition, % at 10.9 µM; actives 0.7% (n = 320,000);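 active = inhibition above the mean of all tested compounds plus 3 SD, cutoff set per campaign, cut at about 30% in these data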;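 also: 0% = DMSO wells and 100% = unlabeled Bim-BH3 peptide competitor; inhibitors lower millipolarization by displacing the labeled peptide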
# Target sequence (Q07817 whole entry, looked up): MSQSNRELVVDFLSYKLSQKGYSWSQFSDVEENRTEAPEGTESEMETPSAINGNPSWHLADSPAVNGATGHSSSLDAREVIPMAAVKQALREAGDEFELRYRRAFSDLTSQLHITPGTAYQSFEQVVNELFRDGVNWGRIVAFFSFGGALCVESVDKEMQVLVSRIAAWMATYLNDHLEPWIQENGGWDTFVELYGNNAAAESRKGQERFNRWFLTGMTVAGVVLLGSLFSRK
# GLD-1 RNA inh: GLD-1-TGE RNA interaction inhibition (C. elegans). purified GLD-1 + fluorescein TGE RNA, fluorescence polarization. inhibition, % at 5.96 µM. actives 0.44% (n = 320,000). AID 2280;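 active = percent inhibition above a per-plate cutoff, the plate mean of test compounds plus 3 SD, cut at about 30% in these data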;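 also: 0% = DMSO wells with GLD-1 and probe and 100% = wells lacking GLD-1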
# Bim-Mcl-1: inhibitors of Bim-Mcl-1 interaction, human; Q07820; inhibition, % at 10 µM; actives 0.1% (n = 190,000); Bead-based flow cytometry, Bim peptide-Mcl-1 binding; AID 1009; in the data active = inhibition above about 40%;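 also: 0% = no compound tracer wells and 100% = peptide blocker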
# Mcl1-Bid inh: disrupts binding of human Mcl-1 to Bid peptide. Q07820. actives 0.97% (n = 220,000). AID 1021. TR-FRET Mcl-1/Bid-Dy647 peptide binding, 1536-well. inhibition, % at 21.7 µM;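 active = compounds that cut the binding signal by more than half at the single screening dose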;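 also: His-tagged Mcl-1 with europium anti-His antibody binding Bid BH3 peptide; 0% = Mcl-1 plus peptide wells and 100% = peptide-only wells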
# * = called active by the depositor; / = no result shown. Compounds with a hit are over-represented: about 2.3% of the library has one in this group of screens.
SMILES,MCL1 BIM primary,Mcl1 Noxa PPI,Bcl-xL primary,GLD-1 RNA inh,Bim-Mcl-1,Mcl1-Bid inh
Cc1cccc(-n2c(SCC(=O)Nc3nnc(C)s3)nnc2-c2ccoc2C)c1,4,-4,4,5,-8,67*
COc1ccc(CCn2c(N)c(C(=O)NCc3ccco3)c3nc4ccccc4nc32)cc1,2,29,3,-1,2,17
Cc1ccc(CNC(=O)c2ccc3nc4[nH]c5ccccc5c4nc3c2)cc1,/,15,/,/,0,68*
CCOC(=O)C(=O)Nc1ccc(S(=O)(=O)Nc2nccs2)cc1,2,/,2,4,/,/
COc1cccc(-c2cc(=O)c3cc(NC(=O)c4ccc(N(C)C)cc4)ccc3[nH]2)c1,-4,58*,-2,0,0,17
CCCc1cc(SCC(=O)Nc2c(C)n(C)n(-c3ccccc3)c2=O)n2c(nc3ccccc32)c1C#N,0,-50,8,6,2,66*
CSc1ccc(C2NC(=O)c3c(sc4c3CCN(C)C4)N2)cc1 (centres undefined),39,27,-11,-79,-2,-27
COc1cc(CN2CC(=O)N(c3cc(Cl)ccc3C)C2=S)cc(OC)c1OC,-2,/,1,4,/,/
O=S(=O)(NCC1CCCO1)c1ccc(Cl)nc1 (centres undefined),4,10,-2,1,/,-1
Cc1cc2nc(/C=C/c3nc4cc(C)c(C)cc4[nH]3)[nH]c2cc1C,-3,79*,-1,-13,/,22
O=[N+]([O-])c1ccc(N/N=C/c2ccc(O)c(O)c2O)c(S(=O)(=O)N2CCOCC2)c1,/,104*,/,/,12,-45
CCCNC(=O)C(Cc1ccccc1)NC(=O)c1ccc(-c2ccccc2)cc1 (centres undefined),-1,/,1,-5,/,/
Cc1cc(C)cc(N(CC(=O)O)S(=O)(=O)c2c(C)noc2C)c1,-4,/,-2,0,-6,13
CCOC(=O)C1CCN(C(=O)c2cc3ccccc3oc2=O)CC1,-3,7,1,8,-1,-38
Cc1[nH]n(-c2ncc(-c3ccccc3)s2)c(=O)c1C(c1ccc(Br)cc1)C(C#N)C#N (centres undefined),4,78*,9,10,-6,28
CC(=O)c1ccc(C(=O)Nc2nnc(-c3ccc(Cl)cc3)o2)cc1,6,-67,4,0,/,-59
Cc1ccccc1NS(=O)(=O)c1ccc2[nH]cc(C(=O)N(C)Cc3ccco3)c(=O)c2c1,12,11,8,-2,-3,51*
O=C(CCc1ccc(S(=O)(=O)N2CCOCC2)cc1)N/N=C/c1ccc(F)cc1F,-2,9,1,8,0,2
O=C(OC1CCc2ccccc2C1=O)c1ccccc1O (centres undefined),4,6,13,-5,0,54*
C=CCn1c(SCC(=O)Nc2sccc2C(N)=O)nc2ccc(Cl)cc2c1=O,8,30,3,12,-3,61*
CN(C)c1ncc(/C=C2/C(=O)NC(=S)N(C3CCCCC3)C2=O)cn1,/,61*,/,/,0,9
CCC(C)c1ccccc1NC(=O)C(C)NCCN(C)C (centres undefined),-5,23,-3,1,/,60*
N/C(=N\N=C/c1ccc(Br)cc1)N/N=C\c1ccc(Br)cc1,4,8,0,0,40*,-10
CC(C)CC1NC(=O)N(CC(=O)c2ccc3c(c2)OCCO3)C1=O (centres undefined),-1,98*,3,-3,-1,-4
CC1=C(C(=O)OCc2ccccc2)C(c2cccc(F)c2)NC(=O)N1 (centres undefined),9,/,2,1,/,/
SMILES,MCL1 BIM primary,Mcl1 Noxa PPI,Bcl-xL primary,GLD-1 RNA inh,Bim-Mcl-1,Mcl1-Bid inh
Cc1ccc(Nc2c([N+](=O)[O-])ccc3nonc23)cc1C,1,/,15,-6,/,/
Cc1ccc(-c2ccc(CCC(=O)O)n2NC(=O)c2cccs2)cc1,0,-6,3,2,49*,-40
CCc1ccc(NC(=O)CSc2nc(N)c(NC(=O)c3ccc(F)c(F)c3)c(=O)[nH]2)cc1,3,/,6,5,/,/
c1ccc(-c2nnc(-c3ccco3)o2)cc1,1,-18,5,3,0,-9
COc1ccc(C(=O)Nc2cccc(/C=C(\CCC(=O)O)c3nc4ccccc4s3)c2)cc1,-3,85*,4,1,/,-61
CCOc1ccc(-c2nnc(-c3ccccc3)n2-c2ccccc2)cc1,2,-122,-1,-1,3,61*

# Source: PubChem (several laboratories)
